Test results reported in PubChem BioAssay AID1347131 (National Center for Advancing Translational Sciences (NCATS), 2019).
Screen size: about 410,000 compounds; about 2,000 (0.49%) were called active. About 8% were inconclusive and are not listed. The call rests on the fitted dose curve; tested in HEK293 reporter line. The list comes from a sample in which actives are over-represented; it also holds similar structures and randomly drawn compounds. A call without a number means that no potency is given here.

Experiment: qHTS Assay for Foot and Mouth Disease Virus Antivirals: Primary Screen against the MLPCN compound library; further: nearly all actives have a fitted effect of over 55% in size
Conditions: FMDV antiviral cell-based qHTS; series mostly up to 57.9 µM
Potency means the concentration at half of the fitted maximal effect.

Q: For O=C(COC(=O)c1ccco1)Nc1ccc2[nH]c(=O)[nH]c2c1, which Potency is on record?
A: The Potency was “inactive”.

Q: With O=C(CCCCCn1c(=O)[nH]c2ccccc2c1=O)N1CCN(Cc2ccc3c(c2)OCO3)CC1 as the compound, how does the Potency read?
A: The Potency was 20 µM (active).

Q: With COc1cccc(CNC(=O)c2cccc(S(=O)(=O)N3CCN(c4ccc(F)cc4)CC3)c2)c1 as the compound, how does the Potency read?
A: The Potency was “inactive”.

Q: With Cn1c(-c2ccccc2)cc2onc(-c3ccccc3)c2c1=O as the compound, how does the Potency read?
A: Its Potency is 8.91 µM (active).

Q: Which Potency does the source give for COc1ccccc1-c1nc(-c2ccccn2)no1 here?
A: The Potency was 14.1 µM (active).

Q: For COc1ccc(NS(=O)(=O)c2ccc(-n3cccn3)cc2)cc1OC, which Potency is on record?
A: The Potency was “inactive”.

Q: For C=CCOc1ccc(/C=C2/C(=O)ON=C2C)cc1OCC, which Potency is on record?
A: Its Potency is 31.6 µM (active).

Q: For COc1cccc2sc(N3CCN(c4nc5ccccc5s4)CC3)nc12, which Potency is on record?
A: Its Potency is “inactive”.

Q: For O=C(NC(c1ccccc1)c1ccccc1)c1ccc(S(=O)(=O)C(F)F)cc1, which Potency is on record?
A: The Potency was “inactive”.

Q: With Cc1ccc(-c2ccc(=O)n(Cc3cc(C)ccc3C)n2)cc1 as the compound, how does the Potency read?
A: The Potency was “inactive”.

Q: For Cc1cc(=S)nc(-c2ccccn2)[nH]1, which Potency is on record?
A: The Potency was “inactive”.

Q: Which Potency does the source give for Cc1ccccc1CS(=O)(=O)c1ccc(C(=O)N2CCOCC2)cc1[N+](=O)[O-] here?
A: The Potency was “inactive”.

Q: For Cc1cc(C)cc(-n2c(SCC(=O)Nc3cccc(F)c3)nc3c([nH]c4ccccc43)c2=O)c1, which Potency is on record?
A: Its Potency is “inactive”.

Q: Which Potency does the source give for CC12CN(C(=O)c3ccco3)CC(c3ccccc3)(CN(C(=O)c3ccco3)C1)C2=O here?
A: The Potency was “inactive”.

Q: With CC(=O)N1CCc2c(sc3c2c(=O)n(CCc2ccccc2)c(=O)n3Cc2cccc(C)c2)C1 as the compound, how does the Potency read?
A: The Potency was “inactive”.

Q: Which Potency does the source give for CCc1nnc(NC(=O)c2nc(S(=O)(=O)Cc3ccccc3)ncc2Cl)s1 here?
A: The Potency was 20 µM (active).

Q: Which Potency does the source give for CCCCCCCCCCC[N+](C)(C)CC/C=C1/c2ccccc2Sc2ccc(Cl)cc21 here?
A: Its Potency is “inactive”.

Q: Which Potency does the source give for COC(=O)c1ccc(-c2nc3ccccc3[nH]2)cc1 here?
A: Its Potency is 15.8 µM (active).

Q: With O=C(O)c1ccnc(Cl)c1 as the compound, how does the Potency read?
A: Its Potency is “inactive”.

Q: Which Potency does the source give for COc1cc(OC)c(OC)cc1CN1CCc2nc(N3CCN(c4ncccn4)CC3)ncc2C1 here?
A: Its Potency is “inactive”.

Q: Which Potency does the source give for CC(C)(C)OC(=O)N1CCCC(C(=O)Nc2cccc(C(=O)NCc3ccccc3)c2)C1 (stereo unspecified) here?
A: Its Potency is “inactive”.

Q: With Cc1cccc(NC(=O)CSc2nnc(NC(=O)CN3CCOCC3)s2)c1 as the compound, how does the Potency read?
A: Its Potency is “inactive”.

Q: For COC(CNC(=O)C1CCN(S(=O)(=O)c2cccc3nsnc23)CC1)OC, which Potency is on record?
A: The Potency was “inactive”.

Q: With COc1ccc(-c2cccc([C@H]3[C@@H]4C=CC[C@@H](C)[C@@H]4C(=O)N3Cc3ccccc3)c2)cc1 as the compound, how does the Potency read?
A: Its Potency is “inactive”.

Q: With FC(F)C(F)(F)Oc1cccc(Nc2nccn3c(-c4ccc5ccccc5c4)cnc23)c1 as the compound, how does the Potency read?
A: Its Potency is “inactive”.

Q: For CN(C)S(=O)(=O)N1CCc2ccc(NC(=O)c3ccc(C(F)(F)F)cc3)cc2C1, which Potency is on record?
A: Its Potency is “inactive”.

Q: With O=C(/C=C/c1ccco1)N1CCN(C/C=C/c2ccccc2)CC1 as the compound, how does the Potency read?
A: The Potency was “inactive”.

Q: Which Potency does the source give for O=C(Nc1cccc(-c2ccc(N3CCCCC3)nn2)c1)C(F)(F)F here?
A: The Potency was 14.1 µM (active).

Q: With CNc1nc(-c2ccc3c(c2)CCN3S(=O)(=O)c2ccccc2)c(C)s1 as the compound, how does the Potency read?
A: The Potency was “inactive”.

Q: Which Potency does the source give for Cc1cccc(C(=O)O/N=C(\N)Cc2cccc3ccccc23)c1 here?
A: Its Potency is “inactive”.

Q: With CCOC(=O)C1CCN(S(=O)(=O)c2cccc(C(=O)Nc3ccccc3)c2)CC1 as the compound, how does the Potency read?
A: Its Potency is “inactive”.

Q: With Cc1ccc(C)c(N2CCN(C(=O)CCS(=O)(=O)c3ccc4c(c3)NC(=O)CO4)CC2)c1 as the compound, how does the Potency read?
A: The Potency was 12.6 µM (active).

Q: With Cc1cccnc1Nc1nc(-c2ccccn2)cs1 as the compound, how does the Potency read?
A: Its Potency is 11.2 µM (active).

Q: Which Potency does the source give for O=C(Nc1ccc(N2CCN(c3ccc(C(F)(F)F)cn3)CC2)nc1)c1cccs1 here?
A: The Potency was “inactive”.

Q: With Clc1ccc(OCc2nc(-c3ccccn3)no2)c(Br)c1 as the compound, how does the Potency read?
A: The Potency was 20 µM (active).

Q: Which Potency does the source give for COc1cccc(CNC(=O)Cn2cc3c(n2)-c2c(oc(C(=O)N4CCOCC4)c2C)CC3)c1 here?
A: Its Potency is “inactive”.

Q: With CC(=O)Nc1ccc(S(=O)(=O)N(C)CC(=O)Nc2ccc(Br)cc2F)cc1 as the compound, how does the Potency read?
A: The Potency was “inactive”.

Q: For Cc1ccn2c(/C=N/OCc3cccc(F)c3)c(-c3ccc(Cl)cc3)nc2c1, which Potency is on record?
A: Its Potency is “inactive”.

Q: For CCc1cc(=O)[nH]c(SCc2nc(-c3ccc(C(F)(F)F)cc3)no2)n1, which Potency is on record?
A: Its Potency is “inactive”.

Q: For COc1ccc(NC(=O)CNC(=O)Cn2c(C)cc3ccccc3c2=O)cc1OC, which Potency is on record?
A: Its Potency is “inactive”.

Q: Which Potency does the source give for COc1ccc(-c2cc(C(=O)N3CCCCC3)no2)cc1OC here?
A: The Potency was “inactive”.

Q: Which Potency does the source give for Cc1cc(C)n2nc(C)c(-c3ccc(Cl)cc3)c2n1 here?
A: Its Potency is “inactive”.

Q: For Cc1cc(OCCCCN2C(=O)NC(C)(C)C2=O)cc(C)c1Cl, which Potency is on record?
A: Its Potency is “inactive”.

Q: For Cc1cc[n+](CC(=O)c2ccc(NC(=O)c3ccccc3)cc2)c2ccccc12, which Potency is on record?
A: Its Potency is “inactive”.

Q: With CCC(=O)N1CCc2cc(Br)cc(S(=O)(=O)CCC(=O)NCc3ccccc3OC)c21 as the compound, how does the Potency read?
A: The Potency was “inactive”.

Q: Which Potency does the source give for COc1cc(OC)cc(C(=O)Nc2ccc3c(c2)CCCN3C(=O)c2cccs2)c1 here?
A: The Potency was “inactive”.

Q: With O=C(/C=C/Nc1ccccc1F)c1ccc(Br)cc1 as the compound, how does the Potency read?
A: Its Potency is 12.6 µM (active).

Q: For Cc1ccc(-c2cc(-c3ccccc3)cc(-c3ccccc3)[n+]2-c2ccccc2C(=O)O)cc1, which Potency is on record?
A: Its Potency is “inactive”.

Q: For CCOC(=O)c1cc(C)n(CC2CCC(C(=O)Nc3ccc(C(=O)OC)cc3)CC2)c1C (stereo unspecified), which Potency is on record?
A: Its Potency is “inactive”.

Q: With COCC(=O)N1CCC2(CC1)CCN(c1ccc(-c3ccccc3)cc1)CC2 as the compound, how does the Potency read?
A: Its Potency is “inactive”.

Q: For CCOc1ccc2nc(NS(=O)(=O)c3ccc(NC(C)=O)cc3)sc2c1, which Potency is on record?
A: Its Potency is “inactive”.

Q: With O=S(=O)(Nc1ccc2ccccc2n1)c1ccc2c(c1)CCO2 as the compound, how does the Potency read?
A: The Potency was “inactive”.

Q: For CCOC(=O)/C=C/C(=O)Nc1ccc(S(=O)(=O)N2CCCCCC2)cc1, which Potency is on record?
A: Its Potency is “inactive”.

Q: For Cc1ccc2c(c1)-c1c(cnn1CC(=O)N(Cc1ccco1)C1CCCCC1)CO2, which Potency is on record?
A: The Potency was “inactive”.

Q: Which Potency does the source give for Cc1c(NC(=O)CN2CCN(c3cccc(Cl)c3)CC2)c(=O)n(-c2ccccc2)n1C here?
A: The Potency was “inactive”.

Q: Which Potency does the source give for COc1cc(/C=C(/C#N)c2nc3ccccc3[nH]2)ccc1OCC(=O)Nc1ccccc1C here?
A: Its Potency is “inactive”.

Q: For O=C(NCCCCc1ccccc1)NC[C@@H]1CC[C@@H](Cc2ccc(-c3ccccc3)cc2)O1, which Potency is on record?
A: Its Potency is “inactive”.

Q: With COc1ccc(CC(=O)Nc2cccc(-c3csc(C)n3)c2)cc1 as the compound, how does the Potency read?
A: The Potency was 20 µM (active).

Q: Which Potency does the source give for CCOC(=O)c1cc(C)n(CC2CCC(C(=O)Nc3ccc(OC)cc3)CC2)c1C (stereo unspecified) here?
A: The Potency was “inactive”.

Q: With Cc1ccc(N(Cc2cc(=O)[nH]c3ccccc23)C(=O)CCl)cc1 as the compound, how does the Potency read?
A: The Potency was 20 µM (active).

Q: Which Potency does the source give for Cc1cc(NC(=O)c2ccc(N(C)S(=O)(=O)c3ccccc3)cc2)no1 here?
A: The Potency was “inactive”.

Q: Which Potency does the source give for Cc1cc(C)c(NS(=O)(=O)c2ccc3c(c2)NC(=O)CC(=O)N3)c(C)c1 here?
A: Its Potency is “inactive”.

Q: For CCN(CC)S(=O)(=O)c1cccc(NC(=O)COC(=O)c2cncc(Br)c2)c1, which Potency is on record?
A: The Potency was “inactive”.

Q: Which Potency does the source give for Cc1cc2oc(C(=O)NC3CCS(=O)(=O)C3)cc(=O)c2cc1C (stereo unspecified) here?
A: The Potency was “inactive”.

Q: For CN(C)c1cccc(F)c1C(=O)NC(=O)Nc1ccc(Cl)cc1, which Potency is on record?
A: Its Potency is “inactive”.

Q: With CC(C)C(OC(=O)c1cccc(S(=O)(=O)NCC(F)(F)F)c1)C(=O)NC(N)=O (stereo unspecified) as the compound, how does the Potency read?
A: The Potency was “inactive”.
